Bioassay records (PubChem)
A selection: hits, their analogues and other compounds. The true share with any hit is near 19%.
MCF10A rereplic = DNA re-replication induction in MCF 10a cells | Potency, µM (top dose mostly 46.1 µM), actives largely listed as activators | MCF 10A DNA re-replication, Hoechst nuclear intensity, 48 h | 2.9% of 350,000 active | AID 624296; note: nearly all actives have a fitted effect of over 50% in size
DT40 TDP1 no CPT = qHTS for Inhibitors of human tyrosyl-DNA phosphodiesterase 1 (TDP1): qHTS in cells in absence of CPT; DT40 Tdp1-/- hTDP1 cells, no CPT, ATP luminescence, 48 h; Potency, µM (highest dose often 46.2 µM), actives largely listed as inhibitors; 15% of 420,000 active; AID 686978, 2013; note: nearly all actives have a fitted effect of over 55% in size
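No-CPT arm: Tdp1-/-;hTDP1 DT40 cells (400/well) plus compounds, incubated ≥48 hr at 37 °C. Readout CellTiter-Glo luminescence.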
SW480 rereplic = inducers of DNA re-replication in SW480 colon cancer cells; Potency, µM (doses to about 46.1 µM), usual class: activators; SW480 DNA re-replication, Hoechst DNA content imaging, 48 h; 1.8% of 340,000 active; note: nearly all actives have a fitted effect of over 55% in size
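Per well, 250 cells were exposed to pinned compound for 48 hr. Nuclear DNA was visualised with Hoechst (40 min, 37 C) and total object intensity recorded by fluorescence scanning.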
DT40 TDP1 CPT = DT40-hTDP1 cell growth loss with CPT. Potency, µM (highest dose often 46.2 µM), actives largely listed as inhibitors. 12% of 420,000 active. chicken DT40 Tdp1-/-;hTDP1 cells + 20 nM CPT, ATP luminescence, 48 h; note: nearly all actives have a fitted effect of over 55% in size
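Chicken DT40 Tdp1-/- cells stably complemented with human TDP1 were seeded at 400 cells/well in medium containing 20 nM camptothecin, exposed to pin-transferred compounds, and grown at 37 °C for at least 48 hr. Viability was read as ATP luminescence.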
BCR signal inh = inhibitors of chronic active B-cell receptor signaling. ABC-DLBCL IkBa-CBG/CBR reporter, luminescence ratio, 4 h. Potency, µM (top dose mostly 46.1 µM), hits mostly inhibitors. 0.05% of 340,000 active; active = well fitted inhibition curve with a large enough effect in the signal ratio, with a control signal flat, not every such curve was filed as active; inconclusive = small, poorly fitted or top-dose-only effect, or effect the other way, or a change in a side signal; the % refers to the signal ratio
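TMD8 ABC-DLBCL cells carrying doxycycline-inducible green luciferase fused to IkappaBalpha plus unfused red luciferase were exposed to compounds (up to 46 uM) for 4 hrs at 37C. Activity came from the overlap-corrected green/red luminescence ratio.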
IL1B secr inh = blocks inflammasome-driven IL-1 beta release; THP-1 LPS/ATP IL-1B secretion, AlphaLISA, 16 h; hits give low values; 4.7% of 360,000 active; AID 743279; activity change, % at 57.5 µM; in the data active = activity change below about -50%; inconclusive = mostly about -30% to -49%
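Secreted IL-1B measured by AlphaLISA bead assay after 16 h compound exposure of THP-1 cells; compounds (final up to 57.5 uM) added 1 h before LPS (250 ng/mL) and ATP (1.25 mM) stimulation; lower signal means less secretion.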
Numbers stand for hits; i = inactive; ? = inconclusive; nt = not tested or not shown. Unless noted, calls come from the whole dose curve; as a rule, active = well fitted curve in the direction sought with a large enough effect; inconclusive = small, poorly fitted or top-dose-only effect, or another doubt; inactive = no such curve, though single readings can be large; an effect the other way counts as inactive or inconclusive.

SMILES	MCF10A rereplic	DT40 TDP1 no CPT	SW480 rereplic	DT40 TDP1 CPT	BCR signal inh	IL1B secr inh
Cc1cc(C)c2c(N)c(C(=O)c3ccc(Cl)cc3)sc2n1	i	?	i	?	?	i
CCN(CC)C(=O)Cn1c(=O)n(-c2ccc(C)c(C)c2)c(=O)c2c3c(sc21)CCCCC3	nt	i	nt	i	nt	nt
O=C(N/N=C/c1c(O)n(Cc2ccccc2)c(=O)c2ccccc12)c1cccnc1	?	9.2µM	i	?	?	i
O=C(CSc1nc2ccccc2o1)N/N=C/c1ccc(O)c(O)c1	i	21µM	?	18µM	i	i
COc1ccc(Nc2c3c(nc4nncn24)CCC3)cc1Cl	nt	21µM	nt	18µM	nt	nt
Cc1ccc(C2=N/C(=C\c3cccs3)C(=O)N2Nc2ccccc2)cc1	i	?	i	?	i	i
CC1(C(=O)NCc2ccccc2)CSCC(=O)N1Cc1cccc(C(F)(F)F)c1 (stereo not drawn)	nt	?	nt	18µM	nt	i
Cc1ccnc(NS(=O)(=O)c2ccc(NC(=O)C(C)(C)Oc3ccc(Cl)cc3)cc2)n1	nt	i	nt	i	nt	nt
CC(C)(C)n1nnnc1C(c1ccccc1)N1CCN(c2ccccn2)CC1 (stereo not drawn)	nt	i	nt	i	nt	i
NC(N)=Nc1nc2cc([N+](=O)[O-])ccc2o1	i	10µM	i	10µM	i	?
COc1cccc(/C=N/NC(=O)C(C)Cn2cnc3ccccc32)c1 (stereo not drawn)	i	?	i	i	?	i
COc1ccc(-c2csc(C)n2)cc1	i	i	i	i	i	i
COc1ccc(-c2noc(CCC(=O)N3CCN(c4ccccc4Br)CC3)n2)cc1	?	i	i	i	i	i
O=c1c2ccccc2sn1-c1cc(S(=O)(=O)N2CCOCC2)ccc1N1CCCCC1	nt	5.62µM	nt	2.51µM	nt	nt
COc1ccc2sc(N(CCCN(C)C)C(=O)c3ccc(S(=O)(=O)N4CCc5ccccc5C4)cc3)nc2c1	?	4.6µM	i	4.1µM	i	-118
O=C(CSc1nnc(-c2ccccc2)c2ccccc12)NCCN1C(=O)CSC1=O	i	i	i	i	i	?
COc1ccc(OC)c(N(CC(=O)N2CCN(c3cc(Cl)ccc3C)CC2)S(C)(=O)=O)c1	i	?	i	15µM	i	i
O=C(Nc1ccccc1F)C(Cc1ccccc1)N1Cc2ccccc2C1=O (stereo not drawn)	nt	i	nt	i	nt	nt
O=[N+]([O-])c1ccc(N2CCN(Cc3ccncc3)CC2)cc1	i	18µM	i	?	i	i
CCc1ccc(NC(=O)c2nc(SCc3ccccc3F)ncc2Cl)cc1	nt	i	nt	i	nt	nt
CC(C)Cn1c(SCC(=O)N(C)c2c(N)n(Cc3ccccc3)c(=O)[nH]c2=O)nc2ccccc21	i	i	i	i	i	i
O=C(O)C1=C(C(=O)O)C2C=CC1C2	i	i	i	i	nt	i
Cc1onc(-c2ccccc2)c1-c1nc2cc(Cl)ccc2c(=O)o1	i	?	?	?	13µM	i
N#Cc1cccc(NC(=O)C2CCN(c3ncccn3)CC2)c1	nt	i	nt	i	nt	nt
Cc1c(Cl)cccc1NS(=O)(=O)c1c(C(=O)N2CCOCC2)c(C)n(C)c1C	i	i	i	i	i	i
SMILES	MCF10A rereplic	DT40 TDP1 no CPT	SW480 rereplic	DT40 TDP1 CPT	BCR signal inh	IL1B secr inh
Cc1ccc(CN(C)C(=O)c2cc(COc3cccc(C(F)(F)F)c3)on2)o1	i	18µM	i	?	i	?
COc1ccc(C2/C(=C(/O)c3ccc4c(c3)CC(C)O4)C(=O)C(=O)N2CCCn2ccnc2)cc1OC (stereo not drawn)	i	i	i	i	nt	i
Cc1oc(-c2cccc(Cl)c2)nc1CN1CCC(C(=O)NCCCN2CC(C)CC(C)C2)CC1 (stereo not drawn)	i	20.6µM	i	?	i	i
CC(=O)c1ccc(OCc2cc(C(=O)N3CCCCCCC3)no2)cc1	?	4.1µM	i	?	i	i
CC[C@@]1(O)C(=O)OCc2c1cc1n(c2=O)Cc2cc3c([N+](=O)[O-])cccc3nc2-1	i	0.21µM	?	0.034µM	nt	nt
NC(CSC(c1ccccc1)(c1ccccc1)c1ccccc1)C(=O)O (stereo not drawn)	6.5µM	5.2µM	6.5µM	5.8µM	nt	i
O=C(NC(=S)NNC(=O)c1ccco1)c1ccc(F)cc1	i	16.4µM	i	?	?	i
COc1ccc(S(=O)(=O)NC(=O)C2(C)CCN2C(=O)c2cccc(F)c2)cc1 (stereo not drawn)	nt	i	nt	i	nt	i
CCn1ncc(Br)c1C(=O)Nc1cccc(F)c1	i	i	i	i	i	i
Cn1c(SCC(=O)N2CCOCC2)ncc(C(=O)Nc2ccc(F)cc2)c1=O	nt	?	nt	?	i	nt
COc1cc(/C=N/Nc2ccccc2[N+](=O)[O-])cc(OC)c1O	i	6.5µM	i	?	?	i
COc1ccc(NCc2nn(CC(=O)c3ccc(Br)cc3)c3[n+]2CCCCC3)cc1	i	16µM	i	?	i	?
O=S(=O)(c1ccccc1)N1CCC(c2ccncc2)CC1	nt	21µM	nt	i	i	nt
COc1ccc(CC(=O)NCC2(c3ccc(OC)c(OC)c3)CCOCC2)cc1	i	i	i	i	i	i
Cc1cc(S(=O)(=O)NCc2ccc(N3CCN(C)CC3)cc2)c(C)s1	?	21µM	i	?	i	i
C/C(=N/NC(=O)C1COc2ccccc2O1)c1ccc(Br)s1 (stereo not drawn)	i	i	i	i	i	i
N#C/C(=C\c1ccc[nH]1)C(=O)Nc1ccccc1[N+](=O)[O-]	i	i	i	i	i	i
O=C(Nc1cccc(F)c1)c1cccc2c1C(=O)N(C1CCCCC1)C2	i	i	i	i	i	i
COc1ccc(OC)c(NC(=O)c2ccc(CSc3nnc(C)s3)cc2)c1	i	?	i	i	i	-60
COc1ccc(CCNC(=O)c2cc3c(=O)n4ccccc4nc3n(Cc3ccco3)c2=N)cc1OC	i	13µM	i	20.6µM	i	i
Cc1ccc(-n2c(SCC(=O)Nc3cccc(S(N)(=O)=O)c3)nc3ccccc32)cc1	16.4µM	?	i	18.4µM	?	i
COc1ccccc1NC(=S)N1CCNC(=O)C1CC(=O)Nc1cccc(C)c1 (stereo not drawn)	i	i	i	i	i	i
COc1ccc(-c2oc(NC(=O)CCl)c(C#N)c2-c2ccc(OC)cc2)cc1	?	5.2µM	?	6.5µM	?	-93
COc1cc(/C=N/N=C2/NC(=O)C(Cc3ccccc3)S2)ccc1O (stereo not drawn)	18µM	?	i	?	?	i
CC(C)Cc1nc(N2CCOCC2)c(C#N)c2c1COC(C)(C)C2	i	?	i	i	i	i
Cn1c2ccccc2c2c(C(=O)N3CCN(c4ccccc4)CC3)cn(C3CCCC3)c(=O)c21	i	8.2µM	i	26µM	?	i
Cc1nc2ccccc2c(=O)n1C1CCCCCC1	i	?	i	?	i	i
